Hits are enriched below; roughly 0.43% of the tested compounds scored in any of these assays.
N370S GC – inhibits or activates N370S mutant glucocerebrosidase; P04062; N370S GC spleen homogenate, 4MU-glucoside fluorescence; Potency, µM (titrated, usually from 59.4 µM), inactives show at the highest dose activity change, negative = inhibition, usual class: inhibitors; 0.092% of 330,000 active;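 also: potency is read from the fitted curve at half-maximal effect; 0% = full enzyme activity and -100% = no enzyme basal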
GAA inhib – alpha-glucosidase (human) inhibition. Potency, µM (titrated, usually from 76.9 µM), for inactives: at the highest dose activity change, negative = inhibition, actives largely listed as inhibitors. purified human GAA, 4-MU-alpha-glucoside fluorescence. 0.005% of 200,000 active. P10253. AID 1466;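 also: potency is read from the fitted curve at half-maximal effect; plate controls were uninhibited enzyme wells for no effect and no-enzyme background for full effect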
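Human alpha-glucosidase, 4 nM, pre-mixed with test compounds before 400 uM 4-methylumbelliferyl substrate; 20 min room temperature at pH 5.0. Fluorescence read after pH 10 stop; AC50 values from Hill-equation fits.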
GLA inh pH 4.5 – blocks human alpha-galactosidase A at pH 4.5; 230,000 tested, under 10 active; AID 1467; activity change, negative = inhibition, % at 105 µM; purified enzyme, 4-MU-alpha-Gal fluorescence, pH 4.5; P06280;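 also: 0% = full activity with enzyme and -100% = basal without enzyme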
Target sequence (P06280 whole entry, looked up): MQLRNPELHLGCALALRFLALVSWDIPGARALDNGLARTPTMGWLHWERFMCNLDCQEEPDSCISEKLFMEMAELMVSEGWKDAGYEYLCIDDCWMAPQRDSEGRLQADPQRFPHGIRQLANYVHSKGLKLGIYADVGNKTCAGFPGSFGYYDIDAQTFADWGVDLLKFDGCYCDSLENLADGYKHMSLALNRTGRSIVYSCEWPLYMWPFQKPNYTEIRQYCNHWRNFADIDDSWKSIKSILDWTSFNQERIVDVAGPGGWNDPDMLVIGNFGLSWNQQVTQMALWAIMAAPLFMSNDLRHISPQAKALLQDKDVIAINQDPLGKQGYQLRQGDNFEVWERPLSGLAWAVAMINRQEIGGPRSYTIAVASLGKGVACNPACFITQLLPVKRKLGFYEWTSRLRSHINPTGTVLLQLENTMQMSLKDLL
GAA glycogen mod – inhibitors or activators of human alpha-glucosidase glycogen cleavage; 0.38% of 300,000 active; P10253; recombinant GAA, glycogen substrate, Amplex Red glucose oxidase fluorescence; AID 2100; Potency, µM (titrated, usually from 76.4 µM), for the others: top-dose activity change, negative = inhibition, actives largely listed as inhibitors;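 also: potency is read from the fitted curve at half-maximal effect; 0% = full enzyme reaction and -100% = no-enzyme basal signal; the screen sought inhibitors and activators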
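Recombinant human alpha-glucosidase (4 nM final) hydrolysed bovine liver glycogen (30 ug) for 40 min at 37 C in pH 5.0 citrate/phosphate with 0.01% Tween-20. Released glucose detected by glucose oxidase/Amplex Red, Ex 573/Em 610 nm. Compounds up to 77 uM; AC50 from Hill fits.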
aGal spleen mod – inhibits or activates alpha-galactosidase in human spleen homogenate; human spleen homogenate, 4MU-alpha-Gal fluorescence, 40 min; Potency, µM (highest dose often 80 µM), inactives show at the top dose activity change, negative = inhibition, most hits filed as inhibitors; 0.008% of 240,000 active;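 also: potency is read from the fitted curve at half-maximal effect; 0% = enzyme with vehicle and -100% = no enzyme basal signal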
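Human spleen homogenate (1 ug) as enzyme source, 4-methylumbelliferyl-alpha-D-galactopyranoside 1 mM final, citrate/phosphate pH 5.0 with 0.01% Tween-20. Compounds 40 min at 37C, NaOH/glycine stop; fluorescence Ex 365/Em 440, Hill-fit AC50.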
aGlu spleen mod – lysosomal alpha-glucosidase (human) modulation; 0.006% of 240,000 active; P10253; AID 2112; Potency, µM (titrated, usually from 79.9 µM), for inactives: at the top dose activity change, negative = inhibition, hits mostly inhibitors; human spleen homogenate, 4-MU-alpha-glucoside fluorescence;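 also: potency is read from the fitted curve at half-maximal effect; 0% = enzyme with vehicle and -100% = no enzyme basal signal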
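AC50 values come from Hill-equation fits of concentration-response data, normalized to no-enzyme and full-activity controls. Enzyme source: 1 ug human spleen homogenate; 1 mM fluorogenic 4-MU glucoside, pH 5.0 citrate buffer, 37 C, 40 min.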
* marks the source's active call; other numbers are inactive results; ? = inconclusive; . = no result shown; [ ] = another dose, or the depositor's remark. Calls follow the shape of the dose curve; as a rule, active = well fitted curve in the direction sought with a large enough effect; inconclusive = small, poorly fitted or top-dose-only effect, or another doubt; inactive = no such curve, though single readings can be large; an effect the other way counts as inactive or inconclusive.

SMILES	N370S GC	GAA inhib	GLA inh pH 4.5	GAA glycogen mod	aGal spleen mod	aGlu spleen mod
Nc1ncc(-c2ccccc2)c(-c2ccc(O)cc2O)n1	14.1µM*	.	.	2.6%	.	.
COC(=O)c1ccccc1NC(=O)CSc1c2c(nc3ccc(Cl)cc13)CCCC2	.	.	.	-9.0%[76.3 µM]	.	.
O=C1C=C(Nc2ccccc2O)c2ccccc2C1=O	-16.6%	8.7%	-28.4	12.5µM*	1.9%	?
CCOC(=O)c1c(/N=C/c2ccc(OC)cc2O)sc2c1CCN(C)C2	-6.8%	.	-7.4	7.4%	1.7%	-1.5%
CC(=O)NC1C(O)O[C@H](C(=O)O)[C@@H](O)[C@@H]1O (some centres undefined)	-2.4%	.	.	.	-3.8%	0.5%
CCCCS(=O)(=O)N1CCc2nc(COc3ccccc3)c3c(c2C1)CO[C@@H](C)C3	4.7%[12.8 µM]	.	10.1	.	-2.4%[17.5 µM]	-2.6%[17.4 µM]
Cc1ccc(OCC(O)C(C)NC(C)C)c2c1CCC2 (centres undefined)	-8.2%	.	3.8	.	7.5%	5.7%
CC(=O)n1cc(N(C(=O)CCl)c2ccc(Cl)cc2)c2ccccc21	15.8µM*	.	-8.0	-8.6%	6.2%	-0.2%
Cc1ccc(NC(=O)Nc2sc(=S)n(C)c2C)cc1	-14.1%	0.4%	5.0	25.1µM*	-6.5%	-7.5%
CCOC(=O)CC(=O)CSc1nc(CC)c(C)cc1C#N	9.7%	.	10.5	-5.0%	7.1%	-7.6%
CCc1cc2c(Nc3ccc(O)cc3)nc(C)nc2s1	20µM*	.	.	.	.	.
Oc1ccc(O)c(Cc2nc3ccccc3s2)c1	6.4%	-18.0%	-10.6	5.62µM*	3.3%	-3.5%
CCOC(=O)c1[nH]c2ccc(OC)cc2c1NC(=S)N1CCN(c2ccccc2OC)CC1	5.3%	3.2%	7.0	3.98µM*	8.5%	-7.1%
Oc1cnn(-c2ccccc2)c1	1.4%	4.2%	6.2	19.8µM*	-2.2%	5.2%
CC(NC(=O)c1cccs1)C(c1cccs1)N1CCN(Cc2ccccc2)CC1 (centres undefined)	-7.9%	-5.2%	-0.9	5.1%	4.4%	-2.5%
NC(=O)c1c(NC(NC(=O)c2ccco2)C(=O)c2ccc(Cl)cc2)sc2c1CCCC2 (centres undefined)	26.5%	-11.6%	-3.2	-0.6%	-6.8%	-17.4%
CC#CCN1c2ccccc2[C@]23C[C@@H](C(=O)OC)N(S(=O)(=O)c4ccc(C#N)cc4)C2=NC(C(=O)OC)=C(C(=O)OC)[C@H]13	2.3%[12.8 µM]	.	-20.3	.	4.0%[17.5 µM]	-7.5%[17.4 µM]
O=C(c1ccco1)N1CCC2(CCCN(c3ccncc3)C2)CC1	-10.5%	.	.	.	3.7%	-3.1%
Cc1cc(C)cc(N(CC(=O)NC2CCCC2)S(=O)(=O)c2c(C)[nH]c(=O)[nH]c2=O)c1	3.55µM*	.	2.1	5.8%	8.0%	2.5%
CCc1cc2c(Nc3ccccc3O)nc(C)nc2s1	-3.9%	.	.	-18.2%[15.3 µM]	.	.
CC1=C(c2ccc(C)cc2)S(=O)(=O)NC1=NCCCN1CCN(c2ccc(F)cc2)CC1	.	.	.	12.1%[76.3 µM]	.	.
N#Cc1c(NC(NC(=O)c2ccco2)C(=O)c2ccccc2)sc2c1CCCC2 (centres undefined)	?	-7.5%	-10.5	22.4µM*	0.1%	-1.3%
CCOc1ccccc1NC(=O)N(Cc1ccc(F)cc1)C1CCN(CC)CC1	.	.	.	-6.6%[76.3 µM]	.	.
O=C(CSc1ccc(-c2cccs2)nn1)Nc1cccc(F)c1	.	.	.	14.0%[76.3 µM]	.	.
OC1C2COC(O2)[C@H](O)C1O (some centres undefined)	7.6%	.	6.0	.	-16.9%	-7.6%
SMILES	N370S GC	GAA inhib	GLA inh pH 4.5	GAA glycogen mod	aGal spleen mod	aGlu spleen mod
COc1cc(CNc2ccc3[nH]c(=O)[nH]c3c2)ccc1OCc1ccccc1F	-3.9%	.	.	5.62µM*	.	.
CCN(CC)CCC(c1cc(OC)c(OC)c(OC)c1)c1c(OC)cc(OC)c2c1OC(=O)CC2c1ccc(N(C)C)cc1 (centres undefined)	-11.0%	.	.	.	-0.6%	-2.7%
COc1ccc(NC2CC(=O)NC2=O)cc1 (centres undefined)	7.6%	-4.0%	13.9	11.2µM*	1.1%	-0.9%
CCc1nn(CCCC(=O)N2CCN(c3cc(Cl)ccc3C)CC2)c(=O)c2cc3occc3n12	.	.	.	6.1%[76.3 µM]	.	.
COc1ccc(N(CC(=O)NC2CCCC2)S(=O)(=O)c2c(C)[nH]c(=O)[nH]c2=O)cc1	8.91µM*	-0.4%	0.0	-0.6%	1.5%	-2.1%
COc1cc(/C=N/NC(=O)C(=O)/C=C2\NC(C)(C)Cc3ccccc32)ccc1O	3.2%	.	-29.5	35.5µM*	-10.6%	12.2%
Cc1oc2ccc(O)c(CN(C)Cc3ccccc3)c2c1C(=O)Nc1ccccc1	.	.	.	12.4%[76.3 µM]	.	.
CCCc1cc(=O)oc2cc(OCC(=O)NC(Cc3c[nH]c4ccc(O)cc34)C(=O)O)c(Cl)cc12 (centres undefined)	4.0%	.	.	7.94µM*	.	.
CCn1nc(C)cc1Nc1ccccc1	?	-11.4%	-7.5	14.1µM*	3.4%	-5.1%
COc1ccc(C(=O)n2nc(-c3ccco3)nc2NCc2cccs2)cc1OC	.	.	.	-12.2%[76.3 µM]	.	.
Cc1ccc2c(c1)C(c1ccc(F)cc1)N(C(=O)C(C)C)CC(=O)N2 (centres undefined)	.	.	.	-12.0%[76.3 µM]	.	.
CC1C(=O)NN=C1C(=O)N/N=C\C(Br)=C\c1ccccc1 (centres undefined)	-6.8%	6.5%	0.5	25.1µM*	-10.1%	-2.4%
Cc1c(NC2=C(Cl)C(=O)N(c3ccccc3Cl)C2=O)c(=O)n(-c2ccccc2)n1C	-0.4%	-4.1%	-16.0	-0.1%	10.5%	4.2%
Nc1ccc(S(=O)(=O)NNC(=O)C(=O)NNc2ccccn2)cc1	-1.7%	-4.5%	4.6	3.16µM*	1.8%	-4.8%
COc1cc(OC)c(OC)cc1CNc1cc(C)ccc1OC	12.4%	-12.8%	1.6	11.2µM*	10.5%	7.3%

Assay outcomes (PubChem BioAssay)
